GPR151 ag: activators of human GPR151, primary screen, cell-based, PathHunter beta-arrestin, luminescence. PathHunter beta-arrestin GPR151 cells. activation, % at 11.2 µM. hit rate 1% among 650,000. AID 1508602, 2020; in the data active = activation above about 4.9%;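 note: 0% = median of compound wells and 100% = cells with positive control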
Target sequence (Q8TDV0 whole entry, looked up): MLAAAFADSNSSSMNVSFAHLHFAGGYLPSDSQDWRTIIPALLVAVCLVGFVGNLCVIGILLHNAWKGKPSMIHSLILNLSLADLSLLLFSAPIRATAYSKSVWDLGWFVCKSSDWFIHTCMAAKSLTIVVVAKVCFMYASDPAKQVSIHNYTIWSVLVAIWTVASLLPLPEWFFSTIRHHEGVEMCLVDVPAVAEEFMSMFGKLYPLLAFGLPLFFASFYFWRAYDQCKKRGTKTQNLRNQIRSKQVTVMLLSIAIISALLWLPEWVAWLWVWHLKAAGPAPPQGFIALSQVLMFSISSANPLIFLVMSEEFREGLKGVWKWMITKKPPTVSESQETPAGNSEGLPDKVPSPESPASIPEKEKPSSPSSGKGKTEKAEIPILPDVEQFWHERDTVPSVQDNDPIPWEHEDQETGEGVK
FBW7 activator: FBW7 E3 ligase activators, primary screen, biochemical, AlphaScreen, human; F-box/WD repeat-containing protein 7 (Homo sapiens), Q969H0; AlphaScreen FBW7–phospho-cyclin E peptide binding, activator screen; normalized activity (activation), % at 26.1 µM; hit rate 0.13% among 650,000; AID 1259310, 2017; in the data active = normalized activity above about 1.9%;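 note: purified mutant Fbw7 with reduced substrate affinity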
MITF primary: MITF inhibitors, primary screen, biochemical, AlphaScreen, human | inhibition, % at 2.6 µM | hit rate 0.91% among 650,000 | AID 1259374, 2018 | Microphthalmia-associated transcription factor (Homo sapiens), O75030 | AlphaScreen MITF homodimerization, bead proximity signal; in the data active = inhibition above about 50%;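 note: 0% = vehicle wells with protein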
TEAD-YAP block: TEAD-YAP interaction inhibition, primary screen, TEAD-YAP interaction inhibitor project, luminescence, HEK-TIYL cells; inhibition, % at 9.12 µM; TEAD-Gal4/YAP UAS-luciferase luminescence; hit rate 1.4% among 640,000; in the data active = inhibition above about 32%;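 note: 0% = median of test compound wells and 100% = reference inhibitor wells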
* marks the source's active call; other numbers are inactive results. Hits are enriched below; roughly 3.5% of the tested compounds scored in any of these assays.

SMILES	GPR151 ag	FBW7 activator	MITF primary	TEAD-YAP block
CCN(CC)C(=O)C1CCCN(c2nc3ccc(C(=O)NCc4cccc(C(F)(F)F)c4)cc3s2)C1 (stereo not given)	0	0	0	0
O=C(N/N=C/c1cc(I)ccc1O)c1cc(-c2ccccc2)n[nH]1	1	0	5	12
O=C(Nc1ccccc1)c1ccc2nc(-c3cccs3)sc2c1	-4	0	2	-59
CCSc1nnc2c(n1)OC(c1cccc(OC)c1OCc1ccccc1)Nc1ccccc1-2 (stereo not given)	-1	0	8	2
CC1(NC(=O)Nc2cccc(O)c2)CCS(=O)(=O)C1 (stereo not given)	0	0	6	-3
Cc1ncc([N+](=O)[O-])n1S(=O)(=O)c1ccccc1	0	0	11	11
Cc1ccc(N2C(=O)c3ccncc3C2=O)cc1	1	0	-8	2
COc1ccc(NC(=O)CN(C)S(=O)(=O)c2cccc3cnccc23)cc1OC	0	0	27	42*
CCOC(=O)C1C(c2ccc([N+](=O)[O-])cc2)NC(=S)NC1(C)O (stereo not given)	3	0	-1	1
CCOC(=O)C1=CN(Cc2ccc(OC)cc2)C=C(C(=O)OCC)C1c1ccccc1OCc1ccccc1	0	2.2*	-20	8
c1ccc(OCCNc2nc(N3CCOCC3)nc3c2ncn3-c2ccccc2)cc1	0	0	-2	-8
Cc1ccc(C(=O)Nc2sc3c(c2C(N)=O)CCCCC3)o1	-4	0	-3	55*
Cc1nnc(N(CC2CCCO2)C(=O)c2ccno2)s1 (stereo not given)	2	0	8	10
Cc1no[n+]([O-])c1COc1ccc(C=O)cc1	-1	0	-5	7
CN1C(=O)/C(=C/c2cc(Br)ccc2O)NC1=S	1	0	-28	80*
COc1ccccc1NC(=S)N/N=C/c1ccc2c(c1)OCCO2	-1	0	-11	61*
O=C(CSc1nnc(-c2ccccc2)n1-n1cccc1)Nc1nccs1	0	0	3	38*
O=C(NCc1ccccn1)c1nnc(Cc2ccc3c(c2)OCO3)o1	2	0	3	-1
COc1cccc(CN(C)CCc2ccccn2)c1OC	-1	0	41	-2
CCc1ccc(C(Nc2ccccn2)c2ccc3cccnc3c2O)cc1 (stereo not given)	1	-1	28	84*
O=C(Nc1cnc2ccccc2c1)c1ccc([N+](=O)[O-])cc1Cl	-4	0	1	49*
CC(C)(C)C(=O)N1CCC[C@@H](Cn2nc(-c3cccs3)ccc2=O)C1	0	0	12	66*
COc1ccccc1C(=O)Nc1nc2ccccc2s1	-11	0	6	95*
CN(C)S(=O)(=O)c1cccc(C(=O)N(Cc2ccco2)c2ccc(F)cc2)c1	0	0	10	-3
COc1ccccc1CNS(=O)(=O)c1ccc(F)c(C(=O)Nc2cc(Cl)ccc2Cl)c1	0	0	13	4
SMILES	GPR151 ag	FBW7 activator	MITF primary	TEAD-YAP block
CCOC(=O)c1[nH]c(C)c(C(=O)Nc2cccc(C)c2C)c1C	1	0	8	42*
Cn1nccc1Nc1nc(NCCN2CCOCC2)c2ncn(-c3ccsc3)c2n1	-2	0	0	50*
CCN(CC)S(=O)(=O)c1cccc(C(=O)N/N=C/c2cccc(O)c2O)c1	1	-1	71*	5
CN(C)CCN1CCN(c2ccnc3cc4ccccc4cc23)CC1	0	0	-11	44*
COc1cc(C)ccc1OCCOCCOc1ccccc1C=O	0	0	-11	-3
Cc1ccc2oc(-c3cccc(N)c3C)nc2c1	-10	0	-3	43*
NC(=O)c1ccc(-c2csc3ccccc23)s1	1	0	11	-5
COc1ccc(/C=C(\C#N)C(=O)OCC(=O)NC(C)C23CC4CC(CC(C4)C2)C3)cc1 (stereo not given)	-1	0	0	-2
CC(C)C(=O)N(Cc1ccccn1)CC1CCCO1 (stereo not given)	0	0	-2	-1
COc1ccc(NC(=O)CN(c2c(C)cccc2C)S(C)(=O)=O)cc1OC	0	0	10	5
CC(=O)Oc1ccc(C(=O)Nc2ccc3ccccc3c2)cc1	-1	0	-17	36*
O=C(CN1C(=O)CCC1=O)NC(=S)Nc1cccc2c1C(=O)NC2=O	0	0	7	-5
CC(C)CCN1C(=O)CCc2cc(NC(=O)NCc3ccc(F)cc3)ccc21	1	0	0	3
COCC(=O)N1CCC(c2c[nH]c3ccccc23)(c2c[nH]c3ccccc23)CC1	1	0	9	-3
O=C(Nc1c2c(nn1-c1cccc(Cl)c1)CSC2)c1ccccc1C(F)(F)F	3	0	7	10
Cc1cc(NCc2ccccc2)nc(Nc2ccc(-n3ccnc3)cc2)n1	1	0	-2	35*
c1ccc(CCNc2nccn3c(-c4ccsc4)cnc23)nc1	-1	-1	-14	50*
COCCNc1cc(-c2ccc(F)cc2)nc(-c2ccccn2)n1	-2	-1	13	74*
Cc1ccn(S(=O)(=O)c2ccc(C)c(N3CCCC3=O)c2C)n1	1	2.0*	11	8
C=CCN1/C(=C/c2cc[n+](C)cc2)Sc2ccccc21	1	0	14	87*
CCN1CCN(C(=O)CS(=O)Cc2nc(-c3cccc(C)c3)oc2C)CC1 (stereo not given)	0	0	14	12
Cc1ccc2nc(-c3cccc(Cl)c3)cn2c1	-8	0	7	77*
COc1ccc(CC(=O)Nc2ccc3c(c2)OCCO3)cc1OC	0	0	11	1
C=CCc1ccccc1OCCOCCNCCOC	-1	0	10	12
O=C(NCc1cccnc1)/C(=C/c1ccc(-c2cccc(Cl)c2)o1)S(=O)(=O)c1ccccc1	0	0	6	53*
COc1ccc(-c2[nH]nc3c2C(c2cc(OC)c(OC)c(OC)c2)C(C#N)=C(N)O3)cc1 (stereo not given)	0	0	3	2
Cn1cc(-c2ccc3cnc(Nc4ccc(-n5cnc(N6CCOCC6)n5)cc4)cc3c2)cn1	1	0	0	83*
O=C(COC(=O)c1cc(O)c(O)c(O)c1)NC1CCCc2ccccc21 (stereo not given)	-1	0	32	8
